Screens: PubChem BioAssay, several laboratories
RN4220 kill = growth inhibition of S. aureus RN4220, primary screen, OD600 | 16 h | inhibition, % (no concentration beside the values) | 0.33% of 330,000 active | AID 1259311, 2017; in the data active = inhibition above about 85%;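 also: plate controls were untreated cells for no effect and reference antibiotic for full effect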
TcdB inh = TcdB glycohydrolase inhibitors, primary screen, biochemical, single point, plate reader; TcdB glycohydrolase enzymatic assay; inhibition, % at 9.99 µM; 0.24% of 350,000 active; AID 652162, 2013; in the data active = inhibition above about 10%
MazF activator = activators of E. coli MazEF toxin-antitoxin RNase, primary screen, biochemical, fluorescence, uHTS. Endoribonuclease toxin MazF (Escherichia coli (strain K12)), P0AE70. FAM/BHQ RNA-DNA oligo cleavage fluorescence, 5 h. activation, % at 20 µM. 0.32% of 350,000 active; in the data active = activation above about 50%
Target sequence (P0AE70 whole entry, looked up): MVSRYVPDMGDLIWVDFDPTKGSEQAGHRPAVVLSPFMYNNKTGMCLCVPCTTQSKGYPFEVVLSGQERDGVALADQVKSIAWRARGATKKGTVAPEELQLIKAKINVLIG
PfHsp40 yeast = rescue of yeast from PfHsp40 toxicity, primary screen, S. cerevisiae, ATP luminescence | S. cerevisiae expressing PfHsp40, growth rescue | growth rescue, % at 12.5 µM | 0.68% of 340,000 active; in the data active = growth rescue above about 28%, passing the limit was not always enough;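 also: yeast W303a lacking pdr1 and pdr3 grown in galactose medium; growth measured after three days at 30 °C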
Mtb hypoxia inh = PubChem AID 1159583; M. tuberculosis hypoxia-regulated fluorescent reporter, fluorescence; fluorescence inhibition, % (no concentration beside the values); 0.1% of 300,000 active; in the data active = fluorescence inhibition mostly above about 23%, no sharp cut-off; inactive = mostly below about 17%
Sa ugtP lethal = growth inhibition of ugtP-null S. aureus, primary screen, RN4220 ugtP deletion, OD600 | 0.54% of 330,000 active | AID 1259309, 2017 | 16 h | growth inhibition, % (no concentration beside the values); in the data active = growth inhibition above about 68%;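 also: plate controls were untreated wells for no effect and antibiotic for full effect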
* = called active by the depositor; ? = inconclusive; . = not tested or not shown; + = active, no number. Shown are actives, neighbours in structure and some others; about 1.3% of the full set was active somewhere.

SMILES	RN4220 kill	TcdB inh	MazF activator	PfHsp40 yeast	Mtb hypoxia inh	Sa ugtP lethal
COc1ccc(NC(=O)CN(C)S(=O)(=O)c2ccccc2)c([N+](=O)[O-])c1	5	.	263*	0	17	4
CN(C(=O)c1ccc(NC(=O)Cc2ccc(NC(=O)C3CCN(C(=O)C4CCCC4)CC3)cc2)cc1)C1CC1	6	0	-1	36*	17	3
COc1ccc(-[n+]2c(C)cc(/C=C3\Sc4ccccc4N3C)cc2C)cc1	100*	10	.	?	.	100*
CCOc1ccc(C=NNC(=O)Cn2ccnc2C)cc1	2	.	.	.	10	6
O=c1[nH]nc(Cc2ccccc2)c2ccccc12	3	.	-1	6	19	-1
COc1ccc(C(=O)N/N=C(\C)c2ccccn2)cc1OC	.	3	10	-2	.	.
O=C(C[C@@H]1CC[C@@H](NS(=O)(=O)c2ccccc2)[C@@H](CO)O1)NCc1ccccc1F	.	0	.	.	.	.
O=C(O)COc1ccccc1C(Nc1cccnc1)c1cc(Cl)c2cccnc2c1O (configuration not stated)	9	.	-30	106*	19	8
COc1cccc(CNC(=O)CSc2ccc(-c3ccco3)nn2)c1	4	-1	4	1	2	5
Oc1c(I)cc(I)c2cccnc12	95*	1	-5	?	7	96*
Clc1cccc(/C(Cc2nc3ccccc3[nH]2)=N\Nc2ccccc2)c1	.	1	61*	-1	.	.
O=S(=O)(/C=C/c1ccccc1)NC1CCCCCC1	10	3	-14	63*	8	-16
Cc1nc(NC(=O)/C=C/c2ccccc2)sc1C(=O)N(C)C	4	.	4	-1	8	8
CN(C)c1ccc(/C=C/c2cccc[n+]2[O-])cc1	.	13*	-39	1	.	.
O=C1NC(=S)S/C1=C\c1cc(Cl)ccc1Cl	100*	-11	-23	-2	-3	100*
CCn1nnnc1NCc1ccc(SC)cc1	4	3	10	39*	6	14
CS(=O)(=O)N1[C@H](C#N)[C@H](c2ccccc2)[C@@H]1CO	.	0	.	.	.	.
Cc1nc(-c2ccccn2)nc(N2CCOCC2)c1Cl	2	1	17	0	5	2
[O-]c1ccccc1-[n+]1c(-c2ccccc2)cc(-c2ccccc2)cc1-c1ccccc1	101*	-1	28	2	.	100*
Cc1ccccc1-c1cc(-c2ccccc2O)on1	4	.	-4	32*	12	36
COc1cc2c(cc1OC)C(=Cc1ccc(N(C)C)cc1)C=C2	2	-1	12	0	18	-7
CC(NC(=O)c1ccc(Br)cc1)c1ccc2c(c1)CCCC2 (configuration not stated)	-6	.	10	137*	20	-12
C[C@H]1CN([C@@H](C)CO)C(=O)c2cccc(NS(=O)(=O)c3ccc(F)cc3)c2O[C@H]1CN(C)CC1CC1	.	-1	.	.	.	.
Clc1ccc(N2CCOCC2)nn1	8	1	7	-2	1	6
COc1cc(/C=C(\C#N)c2nc3ccccc3[nH]2)ccc1OC(=O)c1ccco1	6	1	56*	-1	-6	-8
SMILES	RN4220 kill	TcdB inh	MazF activator	PfHsp40 yeast	Mtb hypoxia inh	Sa ugtP lethal
S=C(NN=Cc1ccccc1Cl)Nc1cccc(Cl)c1Cl	-8	.	.	.	2	99*
Cc1nc(-c2ccccn2)nc(N(C)c2ccccc2)c1Cl	8	3	11	180*	3	7
CC(NC(=O)c1ccccc1Cl)C(=O)OCC(=O)N1CC2(C)CC1CC(C)(C)C2 (configuration not stated)	10	.	.	.	-4	1
O=C(O)c1cccnc1SCc1ccccc1Cl	6	11*	1	0	-6	5
C=CCC(CC(=O)N(CCO)Cc1ccccc1)C(=O)NC(COC(=O)C(CC=C)Cc1ccc(F)cc1)Cc1ccccc1 (configuration not stated)	-7	.	.	.	11	18
N#Cc1ccc(-c2c(-c3ccccc3)ncc3cc(F)ccc23)cc1	3	2	-6	124*	3	10
CO[C@H]1CN(C)C(=O)c2cc(NC(=O)C3CC3)ccc2OC[C@@H](C)N(C)C[C@H]1C	.	0	.	.	.	.
O=C1C(Cl)=C(NCCc2ccccc2)C(=O)c2ccccc21	37	1	-2	4	14	13
O=C(Nc1ccc(Cl)c(Cl)c1)OCc1cccnc1	100*	.	15	-1	9	100*
c1ccc(-c2nnc(-c3ccccn3)c(-c3ccccn3)n2)nc1	1	2	2	.	-14	2
Cc1ccc(S(=O)(=O)NCC[C@@H]2CC[C@H](NC(=O)Nc3cccc(F)c3)[C@@H](CO)O2)cc1	.	-5	.	.	.	.
C=CCn1c(SCn2nnc3ccccc3c2=O)nnc1-c1ccc(Br)cc1	3	.	-5	114*	15	4
COc1cccc(C(=O)Nc2nnc(-c3ccc(Cl)cc3)o2)c1	99*	0	5	2	3	100*
NC(=O)CN1CCN(C(=O)Nc2ccccc2)CC1	0	1	4	76*	.	-4
COc1cc(/C=C(/C#N)c2nc3ccccc3[nH]2)ccc1OCC(=O)Nc1ccccc1C	7	0	6	0	2	-12
CC(C=NNC(=O)c1c(Br)cnn1C)=Cc1ccccc1	1	.	.	.	2	-3
CCN(C(C)=O)c1cnc(C=NNC(N)=S)c2ccccc12	.	-5	6	82*	.	.
O=C(Oc1ccc(OC(=O)c2ccncc2)cc1)c1ccncc1	0	2	-3	0	37*	-8
C[C@H]1CN([C@@H](C)CO)C(=O)Cc2cc(NC(=O)NC3CCCCC3)ccc2O[C@@H]1CN(C)CC1CCCCC1	.	0	.	.	.	.
COC(=O)c1ccccc1NC(=O)N1c2ccccc2Sc2ccccc21	-8	.	-1	-1	-3	94*
O=C1C(Cl)=C(NCCc2ccccc2)C(=O)N1CCc1ccccc1	-2	.	70*	1	.	11
COc1cc([N+](=O)[O-])ccc1-c1ccc(/C=N\n2cnnc2)o1	.	2	154*	0	.	.
